From PubChem BioAssay AID1159580 (chemical genetic matrix, 2015)
Several values for one entry are separate records, joined by “and”; a condition that tells them apart may be missing. Equal entries are not always repeated. Hit rate of the full screen: of about 5,500 compounds, about 2,000 (36%) were called active. Roughly 18% stayed inconclusive and do not appear here. Cut-off read from the data, not from the text of the source: active = normalized growth mostly below about 0.91 (no sharp cut-off); inconclusive = no clear call, values can overlap the other calls; inactive = mostly above about 0.92. Some of the results follow.

Experiment: chemical genetic growth profiling, strain panel (AID 1159580);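 note: tested at 20 µM; growth read once vehicle control cultures reached saturation at 30 °C; 1 = growth at the plate median or of vehicle wells; lower values mean less growth of the strain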
Conditions: S. cerevisiae deletion strains, growth OD

Measured: normalized growth

O=C(/C=C/c1ccccc1)c1ccc(O[C@@H]2O[C@H](CO)[C@@H](O)[C@H](O)[C@H]2O)cc1O
inactive: locus YAL021C, strain ccr4, hits give low values 0.97 | locus YAL026C, strain drs2, hits give low values 0.923 | locus YAL030W, strain snc1, hits give low values 0.933 | locus YBR009C, strain hhf1, hits give low values 0.935 | locus YBR021W, strain FUR4, hits give low values 0.883 | locus YBR171W, strain sec66, hits give low values 0.914 | locus YBR229C, strain ROT2, hits give low values 0.922 | locus YBR279W, strain paf1, hits give low values 0.96 | locus YCL011C, strain gbp2, hits give low values 0.938 | locus YCL016C, strain dcc1, hits give low values 0.925 | locus YCL069W, strain vba3, hits give low values 0.96 | locus YCR088W, strain abp1, hits give low values 0.923 | locus YDL005C, strain med2, hits give low values 0.955 | locus YDL035C, strain GPR1, hits give low values 0.926 | locus YDL040C, strain nat1, hits give low values 0.937 | locus YDL074C, strain BRE1, hits give low values 0.861 | locus YDL101C, strain DUN1, hits give low values 0.943 | locus YDR069C, strain doa4, hits give low values 0.974 | locus YDR137W, strain rgp1, hits give low values 0.947 | locus YDR162C, strain NBP2, hits give low values 0.944 | locus YDR195W, strain ref2 1 | locus YDR334W, strain swr1, hits give low values 0.95 | locus YDR335W, strain msn5, hits give low values 0.938 | locus YDR392W, strain spt3, hits give low values 0.787 | locus YEL003W, strain gim4, hits give low values 0.931 | locus YEL037C, strain rad23, hits give low values 0.945 | locus YEL061C, strain CIN8 (second series), hits give low values 0.928 | locus YER015W, strain faa2, hits give low values 0.938 | locus YER111C, strain swi4, hits give low values 0.935 | locus YFR010W, strain ubp6, hits give low values 0.951 | locus YGL078C, strain dbp3, hits give low values 0.948 | locus YGL167C, strain pmr1, hits give low values 0.947 | locus YGL227W, strain vid30, hits give low values 0.932 | locus YGL248W, strain PDE1, hits give low values 0.936 | locus YGR252W, strain gcn5, hits give low values 0.79 | locus YHR013C, strain ard1, hits give low values 0.941 | locus YHR027C, strain rpn1, hits give low values 0.957 | locus YHR030C, strain SLT2, hits give low values 0.922 and 0.953 | locus YHR079C, strain IRE1, hits give low values 0.918 | locus YHR142W, strain chs7, hits give low values 0.882 | locus YIL066C, strain RNR3, hits give low values 0.906 | locus YIL073C, strain SPO22, hits give low values 0.956 | locus YJL092W, strain hpr5, hits give low values 0.926 | locus YJL095W, strain BCK1 (second series), hits give low values 0.944 | locus YJL095W, strain BCK1, hits give low values 0.923 and 0.945 | locus YJL115W, strain asf1, hits give low values 0.941 | locus YJL129C, strain trk1, hits give low values 0.897 | locus YJL154C, strain vps35, hits give low values 0.942 | locus YJL166W, strain qcr8, hits give low values 0.928 | locus YJL187C, strain SWE1 (second series), hits give low values 0.93 | locus YJL187C, strain SWE1, hits give low values 0.95 | locus YJR043C, strain POL32, hits give low values 0.893 | locus YJR066W, strain TOR1, hits give low values 0.857 | locus YJR075W, strain HOC1, hits give low values 0.913 | locus YKL009W, strain mrt4, hits give low values 0.906 | locus YKL160W, strain elf1, hits give low values 0.911 | locus YKL190W, strain CNB1, hits give low values 0.934 | locus YKR026C, strain gcn3, hits give low values 0.933 | locus YKR091W, strain srl3, hits give low values 0.938 | locus YLL041C, strain sdh2, hits give low values 0.937 | locus YLR027C, strain aat2, hits give low values 0.937 | locus YLR039C, strain RIC1, hits give low values 0.918 | locus YLR058C, strain SHM2, hits give low values 0.93 | locus YLR113W, strain HOG1, hits give low values 0.937 | locus YLR221C, strain rsa3, hits give low values 0.934 | locus YLR258W, strain gsy2, hits give low values 0.916 | locus YLR262C, strain YPT6 (second series), hits give low values 0.911 | locus YLR262C, strain YPT6, hits give low values 0.949 | locus YLR320W, strain mms22, hits give low values 0.894 | locus YLR357W, strain rsc2, hits give low values 0.929 | locus YML032C, strain rad52, hits give low values 0.916 | locus YML120C, strain ndi1, hits give low values 0.933 | locus YMR058W, strain fet3, hits give low values 0.931 | locus YMR125W, strain sto1, hits give low values 0.938 | locus YMR205C, strain PFK2, hits give low values 0.922 | locus YMR231W, strain pep5, hits give low values 0.947 | locus YMR307W, strain GAS1, hits give low values 0.692 | locus YNL067W, strain RPL9B, hits give low values 0.945 | locus YNL071W, strain lat1, hits give low values 0.942 | locus YNL183C, strain NPR1, hits give low values 0.911 | locus YNL209W, strain ssb2, hits give low values 0.937 | locus YNL233W, strain BNI4, hits give low values 0.877 | locus YNL248C, strain rpa49, hits give low values 0.896 | locus YNL322C, strain KRE1 (second series), hits give low values 0.921 | locus YNL322C, strain KRE1, hits give low values 0.936 | locus YNR049C, strain mso1, hits give low values 0.919 | locus YNR052C, strain pop2, hits give low values 0.92 | locus YOL006C, strain TOP1, hits give low values 0.879 | locus YOL012C, strain htz1 1.32 | locus YOR001W, strain rrp6, hits give low values 0.953 | locus YOR061W, strain CKA2, hits give low values 0.933 | locus YOR070C, strain gyp1, hits give low values 0.93 | locus YOR080W, strain dia2, hits give low values 0.948 | locus YOR106W, strain vam3, hits give low values 0.9 | locus YOR231W, strain MKK1, hits give low values 0.952 | locus YOR270C, strain vph1, hits give low values 0.925 | locus YOR290C, strain snf2, hits give low values 0.941 | locus YPL051W, strain arl3, hits give low values 0.931 | locus YPL055C, strain LGE1, hits give low values 0.901 | locus YPL240C, strain hsp82, hits give low values 0.932 | locus YPL256C, strain CLN2, hits give low values 0.889
active: locus YBL061C, strain skt5, hits give low values 0.886 | locus YBR023C, strain chs3, hits give low values 0.912 | locus YBR231C, strain swc5, hits give low values 0.899 | locus YCL029C, strain bik1, hits give low values 0.889 | locus YCL061C, strain MRC1, hits give low values 0.919 | locus YDL185W, strain tfp1, hits give low values 0.885 | locus YDL192W, strain arf1, hits give low values 0.829 | locus YDR001C, strain nth1, hits give low values 0.916 | locus YDR101C, strain arx1, hits give low values 0.892 | locus YDR159W, strain sac3, hits give low values 0.855 | locus YDR297W, strain sur2, hits give low values 0.921 | locus YDR318W, strain mcm21, hits give low values 0.892 | locus YDR388W, hits give low values 0.877 | locus YDR502C, strain sam2, hits give low values 0.882 | locus YEL061C, strain CIN8, hits give low values 0.918 | locus YER016W, strain bim1, hits give low values 0.921 | locus YER110C, hits give low values 0.869 | locus YER155C, strain BEM2 (second series), hits give low values 0.853 | locus YER155C, strain BEM2, hits give low values 0.912 | locus YER167W, strain BCK2, hits give low values 0.9 | locus YGL086W, strain mad1, hits give low values 0.885 | locus YGL173C, strain kem1, hits give low values 0.899 | locus YGL240W, strain doc1, hits give low values 0.853 | locus YGL253W, strain hxk2, hits give low values 0.902 | locus YGR135W, strain pre9, hits give low values 0.886 | locus YHR079C, strain IRE1 (second series), hits give low values 0.886 | locus YHR094C, strain hxt1, hits give low values 0.888 | locus YHR129C, strain ARP1, hits give low values 0.91 | locus YHR200W, strain rpn10, hits give low values 0.873 | locus YIL125W, strain kgd1, hits give low values 0.895 | locus YIR030C, strain dcg1, hits give low values 0.881 | locus YJL134W, strain LCB3, hits give low values 0.917 | locus YJL164C, strain tpk1, hits give low values 0.91 | locus YJL168C, strain set2, hits give low values 0.888 | locus YKL068W, hits give low values 0.905 | locus YKL085W, strain MDH1 (second series), hits give low values 0.902 | locus YKL085W, strain MDH1, hits give low values 0.902 | locus YKR001C, strain vps1, hits give low values 0.819 | locus YLL001W, strain dnm1, hits give low values 0.896 | locus YLL026W, hits give low values 0.924 | locus YLR102C, strain apc9, hits give low values 0.891 | locus YLR268W, strain sec22, hits give low values 0.88 | locus YLR330W, strain CHS5, hits give low values 0.904 | locus YLR342W, strain FKS1 (second series), hits give low values 0.767 | locus YLR342W, strain FKS1, hits give low values 0.865 | locus YLR370C, strain arc18, hits give low values 0.91 | locus YLR371W, strain rom2, hits give low values 0.756 | locus YLR384C, strain iki3, hits give low values 0.907 | locus YLR418C, strain cdc73, hits give low values 0.739 | locus YML016C, strain PPZ1, hits give low values 0.909 | locus YML124C, strain tub3, hits give low values 0.897 | locus YMR078C, strain ctf18, hits give low values 0.9 | locus YMR129W, hits give low values 0.91 | locus YMR223W, strain ubp8, hits give low values 0.877 | locus YNL250W, strain rad50, hits give low values 0.892 | locus YNL271C, strain bni1, hits give low values 0.858 | locus YNL298W, strain CLA4, hits give low values 0.884 | locus YNL307C, strain MCK1, hits give low values 0.887 | locus YOL147C, strain pex11, hits give low values 0.903 | locus YOR069W, strain VPS5, hits give low values 0.917 | locus YOR083W, strain WHI5, hits give low values 0.859 | locus YOR136W, strain idh2, hits give low values 0.912 | locus YOR144C, strain elg1, hits give low values 0.886 | locus YOR184W, strain ser1, hits give low values 0.864 | locus YOR265W, strain rbl2, hits give low values 0.926 | locus YOR316C, strain cot1, hits give low values 0.9 | locus YPL078C, strain atp4, hits give low values 0.891 | locus YPL106C, strain sse1, hits give low values 0.811 | locus YPL241C, strain CIN2, hits give low values 0.916 | locus YPR119W, strain clb2, hits give low values 0.885 | locus YPR141C, strain kar3, hits give low values 0.877 | locus YPR163C, strain tif3, hits give low values 0.899 | locus YPR167C, strain met16, hits give low values 0.916 | strain wtn01, hits give low values 0.859
